Measured potencies and affinities stand elsewhere. Active and inactive are the calls of the source. The rule behind the calls is not given here.
Molecular target: KSHV LANA C-terminal domain (residues 932-1162) binding to LBS DNA (UniProt O40947)
Test: inhibitors of C-LANA binding to LBS DNA, dose response, biochemical, fluorescence polarization, cherry-picked samples (AID 504725)

SMILES	outcome
CC(C)CN(C(=O)CSc1nncn1C)C1CCS(=O)(=O)C1 (configuration not stated)	inactive
CCc1ccc(C2CC(c3cccc(Cl)c3)n3nc(N)nc3N2)cc1 (configuration not stated)	inactive
CCOC(=O)C(C)(C)N(Cc1ccccc1C)S(=O)(=O)c1ccc(Cl)c([N+](=O)[O-])c1	inactive
Cc1cc(/C=N/Nc2ccc([N+](=O)[O-])cn2)c(C)n1-c1cccc(C(=O)O)c1	inactive
COc1cc(SC)ccc1C(=O)OCC(=O)N1CCN(C(C)=O)CC1	inactive
CCN(C(=O)COC(=O)CCCOc1ccc(Cl)cc1C)c1c(N)n(Cc2ccccc2)c(=O)[nH]c1=O	inactive
CC(C)N(Cc1ccccc1)C(=O)Cn1c(=O)cnc2ccccc21	inactive
O=C1c2ccccc2C(=O)N1Cc1ccc2c(c1)OCO2	inactive
O=C(O)C1C2C=CC(CC2)C1C(=O)O (configuration not stated)	inactive
Cc1ccc(C)c(OCC(=O)N(Cc2nnc(-c3ccccc3Cl)o2)C2CC2)c1	inactive
O=C(O)CN1C(=O)/C(=C\c2cc(Br)ccc2OCc2ccc([N+](=O)[O-])cc2)SC1=S	inactive
O=C(NCc1cccnc1)C(=O)C1C(=O)Nc2ccccc21 (configuration not stated)	inactive
COc1ccc(C2c3ccc(O)cc3Oc3ncn(CCCO)c(=N)c32)cc1OC (configuration not stated)	inactive
CCCn1c(SCC(=O)NCc2cccs2)nc2c1c(=O)n(C)c(=O)n2C	inactive
Cc1cccnc1NC1(C(F)(F)F)N=C2SCCN2C1=O (configuration not stated)	inactive
C/C(=N\Nc1nc2c(s1)CCCC2)c1ccc(Cl)cc1	inactive
COc1cc(OC)cc(-c2c(-c3ccsc3)c3cc(Br)ccc3n2C)c1	inactive

Reference: PubChem BioAssay AID504725 (Broad Institute, 2011)
